According to PubChem BioAssay AID1159580 (chemical genetic matrix, 2015):
Where “and” joins values, the source holds several entries; their conditions need not be identical. Equal values may be shown once. Among all 5,500 compounds or so, about 2,000 (36%) were called active. Another 18% or so got no clear call; they are omitted. Cut-off read from the data, not from the text of the source: active = normalized growth mostly below about 0.91 (no sharp cut-off); inconclusive = no clear call, values can overlap the other calls; inactive = mostly above about 0.92. The list shows a part of the results.

Experiment: chemical genetic growth profiling, strain panel (AID 1159580);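 note: tested at 20 µM; growth read once vehicle control cultures reached saturation at 30 °C; 1 = growth at the plate median or of vehicle wells; lower values mean less growth of the strain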
Settings: S. cerevisiae deletion strains, growth OD

Measured: normalized growth

CC1(C)O[C@@H]2CC3C4C[C@H](F)C5=CC(=O)CC[C@]5(C)C4[C@@H](O)C[C@]3(C)[C@]2(C(=O)CO)O1 (stereo partly specified)
inactive: locus YAL013W, strain DEP1, active compounds read low 1.02 | locus YAL021C, strain ccr4, active compounds read low 0.971 | locus YAL026C, strain drs2, active compounds read low 1.01 | locus YAL030W, strain snc1, active compounds read low 1.01 | locus YBL061C, strain skt5, active compounds read low 1.01 | locus YBR009C, strain hhf1, active compounds read low 1 | locus YBR021W, strain FUR4, active compounds read low 1.02 | locus YBR023C, strain chs3, active compounds read low 1 | locus YBR171W, strain sec66, active compounds read low 1.01 | locus YBR229C, strain ROT2, active compounds read low 1.01 | locus YBR231C, strain swc5, active compounds read low 1 | locus YBR279W, strain paf1, active compounds read low 0.994 | locus YCL011C, strain gbp2, active compounds read low 1 | locus YCL016C, strain dcc1, active compounds read low 0.992 | locus YCL029C, strain bik1, active compounds read low 1.01 | locus YCL069W, strain vba3, active compounds read low 1 | locus YCR088W, strain abp1, active compounds read low 1.01 | locus YDL005C, strain med2, active compounds read low 1.03 | locus YDL035C, strain GPR1, active compounds read low 1.01 | locus YDL040C, strain nat1, active compounds read low 1.01 | locus YDL074C, strain BRE1, active compounds read low 1.04 | locus YDL101C, strain DUN1, active compounds read low 1.02 | locus YDL134C, strain PPH21, active compounds read low 1.01 | locus YDL185W, strain tfp1, active compounds read low 1.01 | locus YDL192W, strain arf1, active compounds read low 1.01 | locus YDR001C, strain nth1, active compounds read low 1 | locus YDR069C, strain doa4, active compounds read low 1.01 | locus YDR101C, strain arx1, active compounds read low 0.998 | locus YDR137W, strain rgp1, active compounds read low 0.995 | locus YDR150W, strain NUM1, active compounds read low 1.03 | locus YDR159W, strain sac3, active compounds read low 0.939 | locus YDR162C, strain NBP2, active compounds read low 1.03 | locus YDR195W, strain ref2 0.991 | locus YDR297W, strain sur2, active compounds read low 1.01 | locus YDR318W, strain mcm21, active compounds read low 0.999 | locus YDR334W, strain swr1, active compounds read low 1.01 | locus YDR335W, strain msn5, active compounds read low 1 | locus YDR388W, active compounds read low 1.01 | locus YDR392W, strain spt3, active compounds read low 0.931 | locus YDR502C, strain sam2, active compounds read low 1 | locus YEL003W, strain gim4, active compounds read low 0.999 | locus YEL037C, strain rad23, active compounds read low 1.01 | locus YEL061C, strain CIN8 (second series), active compounds read low 1.01 | locus YEL061C, strain CIN8, active compounds read low 1.01 | locus YER015W, strain faa2, active compounds read low 1.01 | locus YER016W, strain bim1, active compounds read low 1 | locus YER110C, active compounds read low 0.998 | locus YER111C, strain swi4, active compounds read low 1 | locus YER155C, strain BEM2 (second series), active compounds read low 1.03 | locus YER155C, strain BEM2, active compounds read low 1 | locus YER167W, strain BCK2, active compounds read low 1.01 | locus YFR010W, strain ubp6, active compounds read low 1.01 | locus YGL078C, strain dbp3, active compounds read low 0.995 | locus YGL086W, strain mad1, active compounds read low 1 | locus YGL167C, strain pmr1, active compounds read low 0.996 | locus YGL173C, strain kem1, active compounds read low 1.02 | locus YGL227W, strain vid30, active compounds read low 1 | locus YGL240W, strain doc1, active compounds read low 1 | locus YGL248W, strain PDE1, active compounds read low 1.01 | locus YGL253W, strain hxk2, active compounds read low 1 | locus YGR078C, strain PAC10, active compounds read low 1.02 | locus YGR135W, strain pre9, active compounds read low 1 | locus YGR229C, strain SMI1, active compounds read low 1.02 | locus YGR252W, strain gcn5, active compounds read low 0.983 | locus YHR013C, strain ard1, active compounds read low 0.994 | locus YHR027C, strain rpn1, active compounds read low 1.02 | locus YHR030C, strain SLT2, active compounds read low 1 and 1.02 | locus YHR079C, strain IRE1 (second series), active compounds read low 0.999 | locus YHR079C, strain IRE1, active compounds read low 1.03 | locus YHR094C, strain hxt1, active compounds read low 1.01 | locus YHR129C, strain ARP1, active compounds read low 1.01 | locus YHR142W, strain chs7, active compounds read low 1 | locus YHR200W, strain rpn10, active compounds read low 1.01 | locus YIL066C, strain RNR3, active compounds read low 1 | locus YIL073C, strain SPO22, active compounds read low 1.01 | locus YIL125W, strain kgd1, active compounds read low 0.995 | locus YIR030C, strain dcg1, active compounds read low 1.01 | locus YJL092W, strain hpr5, active compounds read low 1.02 | locus YJL095W, strain BCK1 (second series), active compounds read low 1.01 | locus YJL095W, strain BCK1, active compounds read low 0.999 and 1.02 | locus YJL115W, strain asf1, active compounds read low 1.01 | locus YJL129C, strain trk1, active compounds read low 1.02 | locus YJL134W, strain LCB3, active compounds read low 1.01 | locus YJL154C, strain vps35, active compounds read low 1.01 | locus YJL164C, strain tpk1, active compounds read low 0.982 | locus YJL166W, strain qcr8, active compounds read low 1.01 | locus YJL168C, strain set2, active compounds read low 1.01 | locus YJL187C, strain SWE1 (second series), active compounds read low 1.01 | locus YJL187C, strain SWE1, active compounds read low 1.01 | locus YJR043C, strain POL32, active compounds read low 0.994 | locus YJR066W, strain TOR1, active compounds read low 0.957
